# Experimental data published in PubChem BioAssay AID1159580 (chemical genetic matrix, 2015).
# “And” between values parts separate entries of the source, which are not always exact repeats. Identical values can stand only once. In all, about 5,500 compounds went through this assay and about 2,000 (36%) were called active. About 18% were inconclusive and are not listed. The list shows a part of the results. Values without a mark were called inactive. No stated cut-off is given here; in the data, active means normalized growth mostly below about 0.91 (no sharp cut-off); inconclusive means no clear call, values can overlap the other calls; inactive means mostly above about 0.92.
# Test: chemical genetic growth profiling, strain panel (AID 1159580);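 further: tested at 20 µM; growth read once vehicle control cultures reached saturation at 30 °C; 1 = growth at the plate median or of vehicle wells; lower values mean less growth of the strain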
# Details: S. cerevisiae deletion strains, growth OD
compound,measurement,setting,value
NC(=O)c1cc([N+](=O)[O-])cc([N+](=O)[O-])c1,normalized growth,"locus YAL021C, strain ccr4, active compounds read low",1.03
same,normalized growth,"locus YAL026C, strain drs2, active compounds read low",0.962
same,normalized growth,"locus YAL030W, strain snc1, active compounds read low",1.01
same,normalized growth,"locus YBL061C, strain skt5, active compounds read low",1.02
same,normalized growth,"locus YBR009C, strain hhf1, active compounds read low",0.972
same,normalized growth,"locus YBR021W, strain FUR4, active compounds read low",0.99
same,normalized growth,"locus YBR023C, strain chs3, active compounds read low",1.02
same,normalized growth,"locus YBR171W, strain sec66, active compounds read low",1.04
same,normalized growth,"locus YBR229C, strain ROT2, active compounds read low",1.02
same,normalized growth,"locus YBR231C, strain swc5, active compounds read low",0.991
same,normalized growth,"locus YBR279W, strain paf1, active compounds read low",1.03
same,normalized growth,"locus YCL011C, strain gbp2, active compounds read low",1.02
same,normalized growth,"locus YCL016C, strain dcc1, active compounds read low",1.05
same,normalized growth,"locus YCL029C, strain bik1, active compounds read low",0.983
same,normalized growth,"locus YCL061C, strain MRC1, active compounds read low",1.01
same,normalized growth,"locus YCL069W, strain vba3, active compounds read low",1.02
same,normalized growth,"locus YCR088W, strain abp1, active compounds read low",1.02
same,normalized growth,"locus YDL005C, strain med2, active compounds read low",1.03
same,normalized growth,"locus YDL035C, strain GPR1, active compounds read low",0.992
same,normalized growth,"locus YDL040C, strain nat1, active compounds read low",1.01
same,normalized growth,"locus YDL074C, strain BRE1, active compounds read low",0.986
same,normalized growth,"locus YDL101C, strain DUN1, active compounds read low",0.989
same,normalized growth,"locus YDL134C, strain PPH21, active compounds read low",1.01
same,normalized growth,"locus YDL185W, strain tfp1, active compounds read low",0.974
same,normalized growth,"locus YDL192W, strain arf1, active compounds read low",0.986
same,normalized growth,"locus YDR001C, strain nth1, active compounds read low",1.01
same,normalized growth,"locus YDR069C, strain doa4, active compounds read low",0.979
same,normalized growth,"locus YDR101C, strain arx1, active compounds read low",0.982
same,normalized growth,"locus YDR137W, strain rgp1, active compounds read low",1.25 [resistant] (active)
same,normalized growth,"locus YDR159W, strain sac3, active compounds read low",1.04
same,normalized growth,"locus YDR162C, strain NBP2, active compounds read low",0.992
same,normalized growth,"locus YDR195W, strain ref2",0.78 (active)
same,normalized growth,"locus YDR297W, strain sur2, active compounds read low",1
same,normalized growth,"locus YDR318W, strain mcm21, active compounds read low",0.974
same,normalized growth,"locus YDR334W, strain swr1, active compounds read low",1.03
same,normalized growth,"locus YDR335W, strain msn5, active compounds read low",1.02
same,normalized growth,"locus YDR388W, active compounds read low",0.996
same,normalized growth,"locus YDR392W, strain spt3, active compounds read low",0.633 (active)
same,normalized growth,"locus YDR502C, strain sam2, active compounds read low",0.983
same,normalized growth,"locus YEL003W, strain gim4, active compounds read low",0.961
same,normalized growth,"locus YEL037C, strain rad23, active compounds read low",1.01
same,normalized growth,"locus YEL061C, strain CIN8 (second series), active compounds read low",1.02
same,normalized growth,"locus YEL061C, strain CIN8, active compounds read low",1.01
same,normalized growth,"locus YER015W, strain faa2, active compounds read low",1.02
same,normalized growth,"locus YER016W, strain bim1, active compounds read low",0.999
same,normalized growth,"locus YER110C, active compounds read low",0.979
same,normalized growth,"locus YER111C, strain swi4, active compounds read low",1.04
same,normalized growth,"locus YER155C, strain BEM2 (second series), active compounds read low",0.788 (active)
same,normalized growth,"locus YER155C, strain BEM2, active compounds read low",1.01
same,normalized growth,"locus YER167W, strain BCK2, active compounds read low",1.02
same,normalized growth,"locus YFR010W, strain ubp6, active compounds read low",0.995
same,normalized growth,"locus YGL078C, strain dbp3, active compounds read low",0.995
same,normalized growth,"locus YGL086W, strain mad1, active compounds read low",0.968
same,normalized growth,"locus YGL167C, strain pmr1, active compounds read low",1.02
same,normalized growth,"locus YGL173C, strain kem1, active compounds read low",1.01
same,normalized growth,"locus YGL227W, strain vid30, active compounds read low",1.02
same,normalized growth,"locus YGL240W, strain doc1, active compounds read low",0.969
same,normalized growth,"locus YGL248W, strain PDE1, active compounds read low",1.02
same,normalized growth,"locus YGL253W, strain hxk2, active compounds read low",0.994
same,normalized growth,"locus YGR078C, strain PAC10, active compounds read low",1
same,normalized growth,"locus YGR135W, strain pre9, active compounds read low",0.978
same,normalized growth,"locus YGR252W, strain gcn5, active compounds read low",0.906
same,normalized growth,"locus YHR013C, strain ard1, active compounds read low",1.09
same,normalized growth,"locus YHR027C, strain rpn1, active compounds read low",0.997
same,normalized growth,"locus YHR030C, strain SLT2, active compounds read low",1.02 and 0.959
same,normalized growth,"locus YHR079C, strain IRE1 (second series), active compounds read low",0.996
same,normalized growth,"locus YHR079C, strain IRE1, active compounds read low",0.955
same,normalized growth,"locus YHR094C, strain hxt1, active compounds read low",0.954
same,normalized growth,"locus YHR129C, strain ARP1, active compounds read low",1.02
same,normalized growth,"locus YHR142W, strain chs7, active compounds read low",1.01
same,normalized growth,"locus YHR200W, strain rpn10, active compounds read low",0.997
same,normalized growth,"locus YIL066C, strain RNR3, active compounds read low",1.01
same,normalized growth,"locus YIL073C, strain SPO22, active compounds read low",0.993
same,normalized growth,"locus YIL125W, strain kgd1, active compounds read low",1
same,normalized growth,"locus YIR030C, strain dcg1, active compounds read low",1
same,normalized growth,"locus YJL092W, strain hpr5, active compounds read low",1.02
same,normalized growth,"locus YJL095W, strain BCK1 (second series), active compounds read low",1.01
same,normalized growth,"locus YJL095W, strain BCK1, active compounds read low",0.994 and 0.966
same,normalized growth,"locus YJL115W, strain asf1, active compounds read low",1.02
same,normalized growth,"locus YJL129C, strain trk1, active compounds read low",1.1
same,normalized growth,"locus YJL134W, strain LCB3, active compounds read low",1.01
same,normalized growth,"locus YJL154C, strain vps35, active compounds read low",1.03
same,normalized growth,"locus YJL164C, strain tpk1, active compounds read low",0.977
same,normalized growth,"locus YJL166W, strain qcr8, active compounds read low",1
same,normalized growth,"locus YJL168C, strain set2, active compounds read low",0.997
same,normalized growth,"locus YJL187C, strain SWE1 (second series), active compounds read low",1.01
same,normalized growth,"locus YJL187C, strain SWE1, active compounds read low",1.03
same,normalized growth,"locus YJR043C, strain POL32, active compounds read low",0.967
same,normalized growth,"locus YJR066W, strain TOR1, active compounds read low",0.918
